# How the values were obtained:
# Assay in all cases: DAPPL (digital affinity profiling via proximity ligation, sequencing); 10 mM Tris-HCl pH 7.5, 50 mM NaCl, 1 mM DTT, 4% glycerol, room temperature, 30 min; GST-TFs on glutathione beads, 16-mer random dsDNA library, 0.1% formaldehyde crosslink after washing; high values mean tight binding
# Conditions in all cases: protein: recombinant; tags: N-terminal GST; dsDNA, one strand shown
# [1] = target: T1, FLI1 (Homo sapiens, UniProt Q01543 1-452)
# T1 sequence: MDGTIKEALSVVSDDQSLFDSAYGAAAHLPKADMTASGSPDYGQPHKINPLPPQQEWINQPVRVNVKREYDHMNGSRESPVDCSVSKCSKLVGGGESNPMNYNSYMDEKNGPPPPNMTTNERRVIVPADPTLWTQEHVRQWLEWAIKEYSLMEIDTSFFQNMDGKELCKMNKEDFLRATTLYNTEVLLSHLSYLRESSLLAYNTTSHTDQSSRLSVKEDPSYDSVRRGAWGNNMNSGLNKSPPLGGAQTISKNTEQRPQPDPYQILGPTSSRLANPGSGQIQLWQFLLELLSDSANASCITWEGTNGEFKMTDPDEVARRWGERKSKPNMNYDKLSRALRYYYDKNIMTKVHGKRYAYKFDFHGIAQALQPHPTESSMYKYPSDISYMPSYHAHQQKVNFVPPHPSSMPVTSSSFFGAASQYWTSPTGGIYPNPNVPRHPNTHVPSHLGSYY
# Procedure, shortened: (§1)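 Beads coated with glutathione captured GST-fused human transcription factors that had been expressed in yeast, and the factors were then given DNA barcodes and pooled with a tag-only sample. The pools were incubated with 200 nmole of a random double-stranded 16-mer DNA library in Tris/NaCl/DTT/glycerol buffer for 30 min at room temperature, washed, crosslinked with 0.1% formaldehyde and proximity-ligated with BsaI/T4 ligase at 37 °C for 1 h. PCR amplification and Illumina NextSeq500 sequencing came last. Binding signal is each hexamer's read frequency for a factor divided by its frequency for the tag-only sample.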
# [2] = target: T2, ELK1 (Homo sapiens, UniProt P19419 1-428)
# T2 sequence: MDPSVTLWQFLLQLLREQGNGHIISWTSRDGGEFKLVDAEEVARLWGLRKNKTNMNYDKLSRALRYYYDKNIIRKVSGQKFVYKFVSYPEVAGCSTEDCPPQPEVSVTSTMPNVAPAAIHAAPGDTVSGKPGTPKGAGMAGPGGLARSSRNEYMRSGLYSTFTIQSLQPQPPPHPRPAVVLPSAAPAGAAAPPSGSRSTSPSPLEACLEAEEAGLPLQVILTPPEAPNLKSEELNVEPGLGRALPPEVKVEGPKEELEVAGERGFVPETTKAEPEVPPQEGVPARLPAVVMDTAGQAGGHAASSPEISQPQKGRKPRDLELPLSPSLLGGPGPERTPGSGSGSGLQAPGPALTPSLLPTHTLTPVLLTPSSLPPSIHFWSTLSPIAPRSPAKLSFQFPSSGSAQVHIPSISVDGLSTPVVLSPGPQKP
# Procedure, shortened: as §1
# [3] = target: T3, GABPA (Homo sapiens, UniProt Q06546 1-454)
# T3 sequence: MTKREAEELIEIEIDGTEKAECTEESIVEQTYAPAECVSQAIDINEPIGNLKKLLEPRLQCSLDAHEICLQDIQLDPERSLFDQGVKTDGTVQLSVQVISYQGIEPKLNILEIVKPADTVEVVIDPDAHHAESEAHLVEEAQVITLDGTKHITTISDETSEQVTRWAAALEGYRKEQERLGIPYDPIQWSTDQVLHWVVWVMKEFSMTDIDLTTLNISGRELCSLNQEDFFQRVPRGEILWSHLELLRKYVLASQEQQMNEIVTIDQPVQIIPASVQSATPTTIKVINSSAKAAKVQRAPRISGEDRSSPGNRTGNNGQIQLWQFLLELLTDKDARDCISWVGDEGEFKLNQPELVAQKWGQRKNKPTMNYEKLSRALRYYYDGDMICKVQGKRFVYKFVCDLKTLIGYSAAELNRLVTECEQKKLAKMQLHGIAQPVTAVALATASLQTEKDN
# Procedure, shortened: as §1
# [4] = target: T4, ERG (Homo sapiens, UniProt P11308 1-479)
# T4 sequence: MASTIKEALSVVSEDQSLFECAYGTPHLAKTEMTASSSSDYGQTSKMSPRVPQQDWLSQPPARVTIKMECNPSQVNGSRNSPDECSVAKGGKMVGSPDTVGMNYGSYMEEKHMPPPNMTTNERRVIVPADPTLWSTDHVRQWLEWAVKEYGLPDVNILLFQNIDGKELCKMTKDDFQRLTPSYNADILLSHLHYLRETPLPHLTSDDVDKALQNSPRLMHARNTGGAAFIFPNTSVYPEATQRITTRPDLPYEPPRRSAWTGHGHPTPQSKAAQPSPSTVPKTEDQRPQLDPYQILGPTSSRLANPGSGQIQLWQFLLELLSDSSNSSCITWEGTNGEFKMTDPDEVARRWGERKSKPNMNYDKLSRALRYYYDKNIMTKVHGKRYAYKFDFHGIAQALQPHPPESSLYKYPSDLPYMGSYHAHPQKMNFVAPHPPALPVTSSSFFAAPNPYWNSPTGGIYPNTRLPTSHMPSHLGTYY
# Procedure, shortened: as §1
# [5] = target: ELF1 (Homo sapiens, UniProt P32519 1-619)
# Procedure, shortened: as §1
# [6] = target: T5, EHF (Homo sapiens, UniProt Q9NZC4 1-300)
# T5 sequence: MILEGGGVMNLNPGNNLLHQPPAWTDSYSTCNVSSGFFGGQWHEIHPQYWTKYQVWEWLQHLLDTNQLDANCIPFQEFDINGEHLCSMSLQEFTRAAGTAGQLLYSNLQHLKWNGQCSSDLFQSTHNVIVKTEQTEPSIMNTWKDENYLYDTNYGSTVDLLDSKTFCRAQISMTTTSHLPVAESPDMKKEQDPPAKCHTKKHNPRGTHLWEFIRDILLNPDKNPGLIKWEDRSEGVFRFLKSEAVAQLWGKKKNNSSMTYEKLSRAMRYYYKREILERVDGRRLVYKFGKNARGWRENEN
# Procedure, shortened: as §1
# [7] = target: SPI1 (Homo sapiens, UniProt P17947 1-270)
# Procedure, shortened: as §1
# [8] = target: SPIB (Homo sapiens, UniProt Q01892 1-262)
# Procedure, shortened: as §1
# [9] = target: T6, ELK3 (Homo sapiens, UniProt P41970 1-407)
# T6 sequence: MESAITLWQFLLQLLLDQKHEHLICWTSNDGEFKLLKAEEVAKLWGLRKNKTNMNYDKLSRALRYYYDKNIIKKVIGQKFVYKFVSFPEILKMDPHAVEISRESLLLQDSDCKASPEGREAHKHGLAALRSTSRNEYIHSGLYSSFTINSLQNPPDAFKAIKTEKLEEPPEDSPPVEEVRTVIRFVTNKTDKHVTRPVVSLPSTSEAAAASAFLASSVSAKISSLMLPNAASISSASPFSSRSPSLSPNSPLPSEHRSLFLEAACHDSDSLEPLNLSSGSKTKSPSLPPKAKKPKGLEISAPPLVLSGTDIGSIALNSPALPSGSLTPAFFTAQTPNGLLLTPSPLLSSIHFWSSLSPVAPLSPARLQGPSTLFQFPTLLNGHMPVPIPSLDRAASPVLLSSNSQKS
# Procedure, shortened: as §1
# [10] = target: T7, FEV (Homo sapiens, UniProt Q99581 1-238)
# T7 sequence: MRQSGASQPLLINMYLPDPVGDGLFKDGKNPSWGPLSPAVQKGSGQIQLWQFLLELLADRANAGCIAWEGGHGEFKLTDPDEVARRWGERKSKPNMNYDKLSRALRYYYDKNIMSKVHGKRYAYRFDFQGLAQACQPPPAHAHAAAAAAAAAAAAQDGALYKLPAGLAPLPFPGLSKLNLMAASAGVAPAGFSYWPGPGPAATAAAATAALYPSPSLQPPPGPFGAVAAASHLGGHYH
# Procedure, shortened: as §1
# [11] = target: ETV5 (Homo sapiens, UniProt P41161 1-510)
# Procedure, shortened: as §1
# [12] = target: T8, SPIC (Homo sapiens, UniProt Q8N5J4 1-248)
# T8 sequence: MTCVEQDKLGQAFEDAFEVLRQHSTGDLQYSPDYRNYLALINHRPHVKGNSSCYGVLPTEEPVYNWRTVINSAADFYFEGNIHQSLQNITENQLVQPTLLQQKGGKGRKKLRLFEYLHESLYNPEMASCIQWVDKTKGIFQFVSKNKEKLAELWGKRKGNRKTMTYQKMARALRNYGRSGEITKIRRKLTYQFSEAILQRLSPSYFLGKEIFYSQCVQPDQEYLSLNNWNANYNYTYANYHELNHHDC
# Procedure, shortened: as §1
# [13] = target: ELF4 (Homo sapiens, UniProt Q99607 1-663)
# Procedure, shortened: as §1
# [14] = target: T9, ELK4 (Homo sapiens, UniProt P28324-2 1-405)
# T9 sequence: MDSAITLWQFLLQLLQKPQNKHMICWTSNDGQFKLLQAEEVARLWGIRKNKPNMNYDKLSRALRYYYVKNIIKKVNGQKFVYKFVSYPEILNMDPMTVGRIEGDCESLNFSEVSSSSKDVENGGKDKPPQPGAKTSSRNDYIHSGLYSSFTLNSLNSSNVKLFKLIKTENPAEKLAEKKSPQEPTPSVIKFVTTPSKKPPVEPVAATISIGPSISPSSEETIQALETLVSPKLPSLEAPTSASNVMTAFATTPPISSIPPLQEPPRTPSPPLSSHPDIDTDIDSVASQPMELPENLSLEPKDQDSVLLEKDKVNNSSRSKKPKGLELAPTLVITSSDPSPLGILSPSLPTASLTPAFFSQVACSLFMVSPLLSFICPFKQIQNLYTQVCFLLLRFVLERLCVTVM
# Procedure, shortened: as §1
# [15] = target: T10, ETV2 (Homo sapiens, UniProt O00321 1-342)
# T10 sequence: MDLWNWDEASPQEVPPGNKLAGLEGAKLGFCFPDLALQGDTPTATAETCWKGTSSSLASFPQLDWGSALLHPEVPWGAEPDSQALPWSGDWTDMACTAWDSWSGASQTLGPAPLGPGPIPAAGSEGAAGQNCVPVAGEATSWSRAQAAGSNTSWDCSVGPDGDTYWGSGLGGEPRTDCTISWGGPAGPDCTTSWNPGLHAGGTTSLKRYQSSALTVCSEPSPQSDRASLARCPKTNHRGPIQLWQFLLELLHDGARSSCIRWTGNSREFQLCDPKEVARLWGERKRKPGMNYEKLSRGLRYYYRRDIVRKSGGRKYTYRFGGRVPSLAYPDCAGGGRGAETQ
# Procedure, shortened: as §1
# [16] = target: T11, ELF3 (Homo sapiens, UniProt P78545 1-371)
# T11 sequence: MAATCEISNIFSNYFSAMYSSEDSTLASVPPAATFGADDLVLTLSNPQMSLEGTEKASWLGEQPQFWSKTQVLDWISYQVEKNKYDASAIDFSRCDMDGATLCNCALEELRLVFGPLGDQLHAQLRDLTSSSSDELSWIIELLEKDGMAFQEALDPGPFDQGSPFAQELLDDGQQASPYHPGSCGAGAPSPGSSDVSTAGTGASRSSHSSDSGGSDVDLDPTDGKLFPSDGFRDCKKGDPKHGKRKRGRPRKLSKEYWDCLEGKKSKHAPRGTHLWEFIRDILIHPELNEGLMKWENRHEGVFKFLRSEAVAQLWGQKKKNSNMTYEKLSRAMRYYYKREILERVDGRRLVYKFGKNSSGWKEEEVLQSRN
# Procedure, shortened: as §1
# [17] = target: ETV1 (Homo sapiens, UniProt P50549 1-477)
# Procedure, shortened: as §1
# ETV5, sequence (P41161 whole entry): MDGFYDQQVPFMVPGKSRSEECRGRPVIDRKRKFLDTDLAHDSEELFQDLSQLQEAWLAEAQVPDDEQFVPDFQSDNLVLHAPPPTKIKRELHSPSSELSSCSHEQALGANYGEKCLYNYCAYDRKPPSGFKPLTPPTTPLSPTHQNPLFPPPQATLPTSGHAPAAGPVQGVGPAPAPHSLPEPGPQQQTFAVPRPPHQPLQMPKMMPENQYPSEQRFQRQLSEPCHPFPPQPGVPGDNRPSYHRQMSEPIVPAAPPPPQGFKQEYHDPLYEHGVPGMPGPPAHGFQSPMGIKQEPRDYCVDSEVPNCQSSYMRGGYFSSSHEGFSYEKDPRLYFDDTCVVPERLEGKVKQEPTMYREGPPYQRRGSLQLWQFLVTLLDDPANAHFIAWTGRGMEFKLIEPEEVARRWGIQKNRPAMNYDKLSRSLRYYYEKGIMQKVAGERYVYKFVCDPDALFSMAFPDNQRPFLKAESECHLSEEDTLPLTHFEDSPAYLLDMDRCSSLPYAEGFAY
# ELF4, sequence (Q99607 whole entry): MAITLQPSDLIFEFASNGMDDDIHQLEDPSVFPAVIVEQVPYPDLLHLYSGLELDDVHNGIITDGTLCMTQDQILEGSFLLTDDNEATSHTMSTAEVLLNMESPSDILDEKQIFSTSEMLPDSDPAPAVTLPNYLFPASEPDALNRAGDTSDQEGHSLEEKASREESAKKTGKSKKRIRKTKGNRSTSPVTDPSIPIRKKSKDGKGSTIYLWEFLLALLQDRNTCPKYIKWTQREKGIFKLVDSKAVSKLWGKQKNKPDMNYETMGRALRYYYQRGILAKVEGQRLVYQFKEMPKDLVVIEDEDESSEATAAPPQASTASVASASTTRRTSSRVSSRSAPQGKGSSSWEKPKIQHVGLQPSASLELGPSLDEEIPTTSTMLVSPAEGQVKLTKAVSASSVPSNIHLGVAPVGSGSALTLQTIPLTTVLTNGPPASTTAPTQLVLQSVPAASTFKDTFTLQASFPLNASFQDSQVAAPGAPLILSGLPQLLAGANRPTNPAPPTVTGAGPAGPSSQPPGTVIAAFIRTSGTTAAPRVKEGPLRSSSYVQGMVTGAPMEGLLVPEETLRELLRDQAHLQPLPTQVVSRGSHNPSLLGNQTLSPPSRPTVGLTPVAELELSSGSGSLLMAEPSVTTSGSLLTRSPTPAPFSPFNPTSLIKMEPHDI
# ELF1, sequence (P32519 whole entry): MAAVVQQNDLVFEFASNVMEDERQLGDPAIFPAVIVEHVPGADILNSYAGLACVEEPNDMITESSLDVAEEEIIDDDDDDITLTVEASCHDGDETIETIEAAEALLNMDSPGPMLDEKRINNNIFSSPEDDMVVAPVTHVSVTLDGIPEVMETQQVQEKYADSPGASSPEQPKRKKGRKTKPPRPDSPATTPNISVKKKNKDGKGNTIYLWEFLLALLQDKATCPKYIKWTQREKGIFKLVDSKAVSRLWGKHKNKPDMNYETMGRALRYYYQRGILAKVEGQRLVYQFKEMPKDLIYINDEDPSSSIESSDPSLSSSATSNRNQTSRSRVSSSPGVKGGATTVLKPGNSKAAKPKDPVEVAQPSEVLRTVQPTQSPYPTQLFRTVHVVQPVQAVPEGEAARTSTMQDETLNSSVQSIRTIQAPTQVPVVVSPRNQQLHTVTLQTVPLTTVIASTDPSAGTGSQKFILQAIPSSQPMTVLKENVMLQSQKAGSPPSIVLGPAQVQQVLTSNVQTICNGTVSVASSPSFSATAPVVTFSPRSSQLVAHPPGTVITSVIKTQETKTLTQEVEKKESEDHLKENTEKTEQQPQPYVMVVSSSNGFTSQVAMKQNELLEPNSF
# SPIB, sequence (Q01892 whole entry): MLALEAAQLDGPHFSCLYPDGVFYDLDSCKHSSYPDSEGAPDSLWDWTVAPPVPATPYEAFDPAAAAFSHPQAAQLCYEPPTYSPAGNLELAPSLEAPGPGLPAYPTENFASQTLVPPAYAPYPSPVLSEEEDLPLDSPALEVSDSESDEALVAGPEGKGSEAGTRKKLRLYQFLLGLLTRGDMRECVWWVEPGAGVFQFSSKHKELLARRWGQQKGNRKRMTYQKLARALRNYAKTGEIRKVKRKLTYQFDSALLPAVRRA
# ETV1, sequence (P50549 whole entry): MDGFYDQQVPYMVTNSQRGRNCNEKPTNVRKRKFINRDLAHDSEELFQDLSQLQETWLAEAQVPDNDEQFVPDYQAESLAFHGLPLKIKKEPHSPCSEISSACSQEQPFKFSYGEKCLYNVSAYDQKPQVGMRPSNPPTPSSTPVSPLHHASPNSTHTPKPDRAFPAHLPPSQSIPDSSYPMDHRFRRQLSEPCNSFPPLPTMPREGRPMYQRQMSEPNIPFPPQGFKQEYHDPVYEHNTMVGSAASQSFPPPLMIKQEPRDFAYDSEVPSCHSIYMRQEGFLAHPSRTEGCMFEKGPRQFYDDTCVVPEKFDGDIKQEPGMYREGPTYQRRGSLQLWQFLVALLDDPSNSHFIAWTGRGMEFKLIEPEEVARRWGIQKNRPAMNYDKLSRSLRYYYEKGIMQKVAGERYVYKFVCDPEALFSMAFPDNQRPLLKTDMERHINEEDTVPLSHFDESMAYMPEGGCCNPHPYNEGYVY
Sequence,binding signal [1],binding signal [2],binding signal [3],binding signal [4],binding signal [5],binding signal [6],binding signal [7],binding signal [8],binding signal [9],binding signal [10],binding signal [11],binding signal [12],binding signal [13],binding signal [14],binding signal [15],binding signal [16],binding signal [17]
TGACGC,"1.1 fold enrichment (6-mer frequency, TF over GST control)","1.22 fold enrichment (6-mer frequency, TF over GST control)","1.15 fold enrichment (6-mer frequency, TF over GST control)","1.13 fold enrichment (6-mer frequency, TF over GST control)","1.3 fold enrichment (6-mer frequency, TF over GST control)","1.21 fold enrichment (6-mer frequency, TF over GST control)","1.15 fold enrichment (6-mer frequency, TF over GST control)","1.24 fold enrichment (6-mer frequency, TF over GST control)","1.1 fold enrichment (6-mer frequency, TF over GST control)","1.13 fold enrichment (6-mer frequency, TF over GST control)","1.28 fold enrichment (6-mer frequency, TF over GST control)","1.18 fold enrichment (6-mer frequency, TF over GST control)","1.37 fold enrichment (6-mer frequency, TF over GST control)","1.3 fold enrichment (6-mer frequency, TF over GST control)","1.18 fold enrichment (6-mer frequency, TF over GST control)","1.11 fold enrichment (6-mer frequency, TF over GST control)","1.07 fold enrichment (6-mer frequency, TF over GST control)"
ACCCCC,"1.17 fold enrichment (6-mer frequency, TF over GST control)","1.16 fold enrichment (6-mer frequency, TF over GST control)","1.21 fold enrichment (6-mer frequency, TF over GST control)","1.16 fold enrichment (6-mer frequency, TF over GST control)","1.09 fold enrichment (6-mer frequency, TF over GST control)","1.12 fold enrichment (6-mer frequency, TF over GST control)","1.14 fold enrichment (6-mer frequency, TF over GST control)","1.21 fold enrichment (6-mer frequency, TF over GST control)","1.18 fold enrichment (6-mer frequency, TF over GST control)","1.19 fold enrichment (6-mer frequency, TF over GST control)","1.18 fold enrichment (6-mer frequency, TF over GST control)","1.12 fold enrichment (6-mer frequency, TF over GST control)","1.2 fold enrichment (6-mer frequency, TF over GST control)","1.28 fold enrichment (6-mer frequency, TF over GST control)","1.05 fold enrichment (6-mer frequency, TF over GST control)","1.29 fold enrichment (6-mer frequency, TF over GST control)","1 fold enrichment (6-mer frequency, TF over GST control)"

# Source: publication PMC7862700, “An all-to-all approach to the identification of sequence-specific readers for epigenetic DNA modifications on cytosine”
